Shown are actives, neighbours in structure and some others; about 1.5% of the full set was active somewhere.
Rin1 Abl inh = inhibitors of Rin1-Abl protein binding, primary screen, biochemical, TR-FRET | Tyrosine-protein kinase ABL1 (Homo sapiens) + Ras and Rab interactor 1 (Homo sapiens), … | hit rate 0.4% among 360,000 | inhibition, % at 7.35 µM; in the data active means inhibition above about 5%, passing the limit was not always enough
HGIII-sPLA2 inh = human group III sPLA2 inhibitors, primary screen, biochemical, QFRET, BODIPY PC-A2 liposome substrate | Group 3 secretory phospholipase A2 (Homo sapiens), Q9NZ20 | QFRET BODIPY PC-A2 liposome hydrolysis, fluorescence | inhibition, % at 12.2 µM | hit rate 0.56% among 370,000;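 active means inhibition above mean plus 3 SD of compounds lying within the high and low control bounds, cut at about 19% in these data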
Target sequence (Q9NZ20 whole entry, looked up): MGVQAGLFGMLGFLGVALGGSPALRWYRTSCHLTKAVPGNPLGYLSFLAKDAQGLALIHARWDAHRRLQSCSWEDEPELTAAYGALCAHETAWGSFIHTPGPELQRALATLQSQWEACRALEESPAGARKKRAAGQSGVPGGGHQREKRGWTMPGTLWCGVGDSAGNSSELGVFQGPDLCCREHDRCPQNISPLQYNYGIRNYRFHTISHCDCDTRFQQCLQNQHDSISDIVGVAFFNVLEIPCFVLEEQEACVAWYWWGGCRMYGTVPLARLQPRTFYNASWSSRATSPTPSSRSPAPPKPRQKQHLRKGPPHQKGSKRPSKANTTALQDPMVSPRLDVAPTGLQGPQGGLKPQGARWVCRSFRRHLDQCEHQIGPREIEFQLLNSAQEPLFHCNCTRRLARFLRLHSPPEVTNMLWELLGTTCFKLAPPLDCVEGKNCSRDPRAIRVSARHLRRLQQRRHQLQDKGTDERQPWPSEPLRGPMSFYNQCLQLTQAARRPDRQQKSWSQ
AI-2 QS modul = Vibrio harveyi AI-2 quorum sensing modulators, primary screen, JMH597 strain, luminescence/OD600 ratio; hit rate 0.4% among 300,000; AID 2094, 2009; Vibrio harveyi JMH597 AI-2 luminescence/OD600 ratio, 9 h; stronger effect = lower value; strain lacks LuxN and CqsS sensors; 0 = neutral-control median; activity change, % at 7.5 µM; in the data active means activity change below about -75%, passing the limit was not always enough;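 further: luminescence divided by OD600 gain over 9 h not by final OD600 alone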
ARNT-TACC3 inh = disruptors of ARNT/TACC3 protein interaction, primary screen, biochemical, AlphaScreen, single concentration; Transforming acidic coiled-coil-containing protein 3 (Homo sapiens), Q9Y6A5; AlphaScreen His-ARNT PAS-B/GST-TACC3 binding, luminescence; TACC3 fragment carries E629A point mutation; inhibition, % at 9.99 µM; hit rate 0.66% among 390,000; AID 623870, 2012;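 active means mean inhibition of replicates at least 50% and at least half of replicates each reaching 50%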
hGIII sPLA2 conf = human group III sPLA2 inhibitors, confirmation, biochemical, QFRET, triplicate; shares compounds with HGIII-sPLA2 inh; recombinant hGIII-sPLA2, BODIPY PC-A2 QFRET fluorescence; inhibition, % at 12.2 µM; hit rate 34% among 2,000;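 active means mean inhibition across triplicates above the hit cutoff set in the earlier primary screen, cut at about 19% in these data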
BODIPY interf = 535nm fluorescence optical interference, confirmation, artefact control for HGIII-sPLA2 inhibitor project, biochemical, QFRET | shares compounds with HGIII-sPLA2 inh | BODIPY FL product fluorescence interference | inhibition, % at 12.2 µM | hit rate 8.5% among 2,000 | AID 743282, 2014;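 active means average inhibition above the solvent-only control mean plus 3 SD, cut at about 6% in these data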
BODIPY interf DR = 535nm fluorescence optical interference, dose response, artefact control for HGIII-sPLA2 inhibitor project, biochemical, QFRET; 240 tested, under 10 active; AID 743455, 2014; shares compounds with HGIII-sPLA2 inh; IC50, µM; BODIPY FL product fluorescence interference, cell-free;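 active means IC50 at or below 10 µM; inactive means IC50 above 10 µM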
Large screens that a line does not name were inactive (follow-up assays come after a bar, where shown).

Cc1ccc(C(=O)NC(=S)NNC(=O)c2ccccc2)cc1	HGIII-sPLA2 inh 24, AI-2 QS modul -150 | hGIII sPLA2 conf 40 | BODIPY interf inactive | BODIPY interf DR inactive
COc1cc2c(cc1OC)C(=O)N1[C@H]3c4ccccc4OC[C@@H]3[C@H](c3ccccc3)[C@]1(C)C(=O)N2	none (no result: AI-2 QS modul)
CCOC(=O)c1ccc(NC(=O)COc2ccc(CNCCO)cc2OCC)cc1	none
Cc1ccc(C)c(N2CCN(C(=O)c3ccc4nc(-c5ccco5)c(-c5ccco5)nc4c3)CC2)c1	HGIII-sPLA2 inh 20 | hGIII sPLA2 conf inactive | BODIPY interf inactive
CCCC(c1nnnn1CC1CCCO1)N1CCN(c2cc(Cl)ccc2C)CC1 (stereo not drawn)	none
Cc1cccc(N2C(=O)C3C4C=CC(C5CC45)C3C2=O)n1 (stereo not drawn)	none
C[C@H](CO)N1C[C@H](C)[C@@H](CN(C)S(C)(=O)=O)Oc2ncc(C3=CCCC3)cc2C1=O	none (no result: Rin1 Abl inh, HGIII-sPLA2 inh, AI-2 QS modul)
CCCCc1n[nH]c(=S)n1Cc1ccccc1	none
COc1ccc(NC(=O)N(C)C[C@@H]2Oc3ccc(NS(=O)(=O)c4cccs4)cc3C(=O)N([C@H](C)CO)C[C@H]2C)cc1	none (no result: Rin1 Abl inh, HGIII-sPLA2 inh, AI-2 QS modul)
CC1CCCC(NC(=O)COC(=O)/C=C/c2ccc([N+](=O)[O-])cc2)C1C (stereo not drawn)	HGIII-sPLA2 inh 19 (no result: AI-2 QS modul) | hGIII sPLA2 conf inactive | BODIPY interf inactive
CCCCOc1ccc(Br)cc1CSC(=N)N	HGIII-sPLA2 inh 43.7 | hGIII sPLA2 conf 25.4 | BODIPY interf inactive
COC(=O)[C@@H]1C(c2c(OC)cc(OC)cc2OC)=NO[C@H]1C(=O)OC	HGIII-sPLA2 inh 20.2 | hGIII sPLA2 conf inactive | BODIPY interf inactive
COc1ccc(-c2ccc(C(c3c(C)[nH][nH]c3=O)c3c(C)[nH][nH]c3=O)o2)c([N+](=O)[O-])c1	none (no result: AI-2 QS modul)
CCOC(=O)c1sc(NC(=S)NC(=O)c2ccco2)nc1C	HGIII-sPLA2 inh 27 (no result: ARNT-TACC3 inh) | hGIII sPLA2 conf inactive | BODIPY interf inactive
C[C@@H]1CCCCO[C@@H](CN(C)Cc2ccc(C(=O)O)cc2)[C@@H](C)CN([C@@H](C)CO)C(=O)c2cc(NC(=O)Cc3ccccc3)ccc2O1	none (no result: Rin1 Abl inh, HGIII-sPLA2 inh, AI-2 QS modul)
O=C(NC(=S)NNC(=O)c1ccccc1O)c1ccccc1	HGIII-sPLA2 inh 31.4, ARNT-TACC3 inh 55.0 | hGIII sPLA2 conf 25.5 | BODIPY interf inactive
COc1ccc(NC(=O)c2ccc(NC(=O)C(C)C)cc2)c([N+](=O)[O-])c1	HGIII-sPLA2 inh 20.0 | hGIII sPLA2 conf inactive | BODIPY interf inactive
O=c1[nH]c(NNC(=S)NCc2ccccc2)nc2c1C1(CCCCC1)Cc1ccccc1-2	HGIII-sPLA2 inh 22.9 | hGIII sPLA2 conf 31.7 | BODIPY interf 9.4
S=c1nn[nH]c2ccccc12	HGIII-sPLA2 inh 23 (no result: AI-2 QS modul) | hGIII sPLA2 conf inactive | BODIPY interf inactive
O=C(CN1C(=O)NC(Cc2ccccc2)C1=O)Nc1ccccc1 (stereo not drawn)	none
COc1ccc(NC(=O)Nc2ccc3c(c2)C(=O)N([C@@H](C)CO)C[C@@H](C)[C@H](CN(C)C(=O)Nc2ccc(C(F)(F)F)cc2)OCCCC[C@H](C)O3)cc1	none (no result: Rin1 Abl inh, HGIII-sPLA2 inh, AI-2 QS modul)
COc1ccc2c(c1)C(=O)C(=O)N2CC1COc2ccccc2O1 (stereo not drawn)	HGIII-sPLA2 inh 20 | hGIII sPLA2 conf 25 | BODIPY interf inactive
Cc1occc1C(=O)NNC(=S)Nc1ccccc1C(F)(F)F	HGIII-sPLA2 inh 21.4 | hGIII sPLA2 conf 26.6 | BODIPY interf inactive
Cc1ccc2c(c1)C(=O)C(=O)N2Cc1ccc(F)cc1	none (no result: AI-2 QS modul)
C/C=C/c1cnc2c(c1)C(=O)N([C@@H](C)CO)C[C@H](C)[C@H](CN(C)C(=O)NC1CCCCC1)O2	none (no result: Rin1 Abl inh, HGIII-sPLA2 inh, AI-2 QS modul)
N#Cc1ccc(NC(=O)CN2C(=O)NC(Cc3ccccc3)C2=O)cc1 (stereo not drawn)	none
CCOCCCn1c(-c2ccc(Cl)cc2)n[nH]c1=S	HGIII-sPLA2 inh 21.9 | hGIII sPLA2 conf inactive | BODIPY interf inactive
CCOc1ccc(NC(=S)NC(=O)c2c(Cl)cnn2CC)c([N+](=O)[O-])c1	HGIII-sPLA2 inh 22.3 | hGIII sPLA2 conf 20.4 | BODIPY interf inactive
COc1ccc(C(C)NC(=S)NC2CCCC2)cc1OC (stereo not drawn)	none
NC(=S)N/N=C/c1cc([N+](=O)[O-])ccc1Cl	HGIII-sPLA2 inh 19.6 | hGIII sPLA2 conf inactive | BODIPY interf inactive
O=C(COc1ncnc2ccccc12)Nc1ccccc1[N+](=O)[O-]	none
CCCN(CCC)C(=O)C[n+]1cccc(/C=N/O)c1	HGIII-sPLA2 inh 20.2 | hGIII sPLA2 conf inactive | BODIPY interf inactive
O=C(C[C@@H]1C=C[C@H](NC(=O)CC2CC2)[C@@H](CO)O1)NCc1ccc(Cl)cc1	none (no result: Rin1 Abl inh, HGIII-sPLA2 inh, AI-2 QS modul)
CN1[C@H](C(=O)Nc2nccs2)[C@@H](CO)[C@@H]2Cn3c(ccc(/C=C/c4ccccc4)c3=O)[C@@H]21	none (no result: Rin1 Abl inh, HGIII-sPLA2 inh, AI-2 QS modul)
CCCCCC[N+](C)(C)CC/C=C1/c2ccccc2Sc2ccc(Cl)cc21	HGIII-sPLA2 inh 19.4 | hGIII sPLA2 conf inactive | BODIPY interf inactive
COc1ccc(C(=O)NC(=S)Nc2nc(C)c(C(=O)N(C)C)s2)cc1	HGIII-sPLA2 inh 22 | hGIII sPLA2 conf inactive | BODIPY interf inactive
Clc1cccc(C[n+]2cc(-c3ccccc3)n3c2CCC3)c1	HGIII-sPLA2 inh 19 | hGIII sPLA2 conf inactive | BODIPY interf inactive
COc1ccc(N(C(=O)c2cccc(OC)c2OC)C2C=CS(=O)(=O)C2)cc1 (stereo not drawn)	HGIII-sPLA2 inh 23.8 | hGIII sPLA2 conf inactive | BODIPY interf inactive
Cc1noc(C)c1NC(=O)Nc1ccc2c(c1)C(=O)N([C@H](C)CO)C[C@H](C)[C@H](CN(C)S(=O)(=O)c1ccc(F)cc1)OCCCC[C@H](C)O2	none (no result: Rin1 Abl inh, HGIII-sPLA2 inh, AI-2 QS modul)
NC(N)=NC(N)=Nc1cccc2ccccc12	none
Cc1ccccc1NC(=O)CNC(=O)c1ccc(C(F)(F)F)cc1	none
O=C(NCc1cccnc1)c1ccccc1[N+](=O)[O-]	HGIII-sPLA2 inh 25 | hGIII sPLA2 conf inactive | BODIPY interf inactive
COc1ccc(NC(=O)N(C)C[C@@H]2Oc3ncc(C#CCC(C)C)cc3C(=O)N([C@H](C)CO)C[C@H]2C)cc1	none (no result: Rin1 Abl inh, HGIII-sPLA2 inh, AI-2 QS modul)
O=C(O)c1ccc(-c2nc3ccccc3[nH]2)cc1	none
CN1/C(=C\C(=O)Nc2ccc(F)cc2)C(C)(C)c2ccccc21	HGIII-sPLA2 inh 30.6 | hGIII sPLA2 conf 28.0 | BODIPY interf inactive | BODIPY interf DR inactive
